Outcome and AC50 data for 40 molecules are collected here from PubChem BioAssay (EPA / NIEHS).

SMILES strings stand for the structures. The source made the active and inactive calls. The calls were made as follows: active = hit-call score of the fitted dose curve at least 0.9, where 1 is the maximum; inactive = score below 0.9.

By AC50 is commonly meant the concentration at which the activity in the assay is half-maximal.

A short description of the assay: ATG_AP_1_CIS: Attagene CIS-FACTORIAL HepG2 Assay for human Activator Protein 1 (AP-1) (AID 2282931). Particulars: HepG2 Attagene cis-factorial AP-1 reporter mRNA; actives raise or lower the signal. As to the method:
ATG_CIS is a cell-based, multiplexed-readout assay that uses HepG2, a human liver cell line, with measurements taken at 24 hours after chemical dosing in a 24-well plate.ATG_AP_1_CIS is one of 52 assay component(s) measured or calculated from the ATG_CIS assay. It is designed to make measurements of mRNA induction, a form of inducible reporter, as detected with fluorescence intensity signals by Reverse transcription polymerase chain reaction (RT-PCR) and Capillary electrophoresis technology.Data from the assay component ATG_AP_1_CIS was analyzed into 1 assay endpoint. This assay endpoint, ATG_AP_1_CIS, was analyzed with bidirectional fitting relative to DMSO as the negative control and baseline of activity. Using a type of inducible reporter, measures of mRNA for gain or loss-of-signal activity can be used to understand the reporter gene at the transcription factor-level as they relate to the gene FOS and JUN. Furthermore, this assay endpoint can be referred to as a primary readout, because this assay has produced multiple assay endpoints where this one serves a reporter gene function. To generalize the intended target to other relatable targets, this assay endpoint is annotated to the dna binding intended target family, where the subfamily is basic leucine zipper.
Human liver HepG2 cells are transiently transfected with multiple reporter transcription units (MRTUs) in 6-well plates using FuGene 6 reagent (Roche; 3 ml FuGene/1 mg DNA). The MRTU constructs are regulated by a cis-regulating element (promoter). […] A major difference between the CIS and TRANS system is that in CIS activities of endogenous TFs are measured, whereas the TRANS assay evaluates changes in activities of exogenous, chimeric NR-Gal4 proteins. […] At the end of 24 hour incubation, total RNA was isolated using TriZol reagent (Invitrogen). The isolated RNA is then reverse-transcribed using oligo(dT) primer and Mo-MLV reverse transcriptase (Invitrogen) with DNAse I (Ambion) treatment for 30 min. The one-tenth of the produced cDNA was amplified by PCR using Taq DNA polymerase (Invitrogen) and two reporter sequence-specific primers. The PCR products were fluorescently labeled by primer extension with 6-arboxyfluorescein (6-FAM) 5'-labeled reporter sequence-specific primer (2 min at 95 C, 20 s at 68 C and 10 min at 72 C) and these products were digested with 5U of HpaI (New England Biolabs) for 2h at 37 C. The fragments were purified using Qiaquick PCR columns (Qiagen), analyzed on an ABI 3130xL genetic analyzer (Applied Biosystems) with peak positions identified by using a set of X-rhodamine (ROX)-labeled MapMarker1000 molecular weight standards (BioVentures). The raw capillary electrophoresis data was processed using Attagraph software (Attagene).
As for `FC(F)(F)C(F)(F)C(F)(F)C(F)(F)C(F)(F)C(F)(F)CCI`, the call was inactive.

For the molecule `NCCO`, the outcome was inactive. Same read-out and setting: with `O=C(O)Cc1ccccc1Nc1c(Cl)cccc1Cl` the entry was “inactive”. In the case of `Cc1c(C(=O)O)c(O)cc2c1C(=O)c1c(O)c([C@@H]3O[C@H](CO)[C@@H](O)[C@H](O)[C@H]3O)c(O)c(O)c1C2=O`, the call was inactive. Regarding `CC(C)(C)c1cc(O)c(C(C)(C)C)cc1O`, the half-maximal activity concentration (AC50) is 31 µM (active). As for `COc1cc(/C=C/C(=O)CC(=O)/C=C/c2ccc(O)c(OC)c2)ccc1O`, the concentration at half-maximal activity (AC50) is 54.7 µM (active). Consider `CN1CCCC1=O`, for which the outcome was inactive. As for `NC(=O)Cn1c(=O)cc(CCN2CCN(c3nccc4sccc34)CC2)c2ccc(F)cc21`, the call was inactive. Same read-out and setting: with `Oc1ccc2ccccc2c1N=Nc1ccccc1` the entry was “inactive”. Consider `COc1ccc(S(=O)(=O)N2C(=O)[C@@](c3ccccc3OC)(N3C[C@H](O)C[C@H]3C(=O)N(C)C)c3cc(Cl)ccc32)c(OC)c1`, for which the AC50 was 27.6 µM (active).

Turning to `CCCc1cc(=O)[nH]c(=S)[nH]1`, the outcome was inactive.

Regarding `OC[C@@H](O)[C@@H](O)[C@H](O)[C@H](O)CO`, the result was inactive. In the case of `Cc1ccc(C)c(C)c1`, the result was inactive. Take `C=CCOC(=O)c1ccccc1C(=O)OCC=C`: the AC50 is 25.8 µM (active). In the case of `O=C(OCCCCCOC(=O)c1ccccc1)c1ccccc1`, the result was inactive.

With `O=C(O)CCCCC(=O)O`, the molecule was classed as inactive. Consider `Cc1oc(-c2ccccc2)nc1CCOc1cccc2c1ccn2CCC(=O)O`, for which the molecule was classed as inactive. Consider `CC(CO)OC(C)CO` (stereo not given) (tested in a mixture with another compound), for which the outcome was inactive. For the molecule `CCCCc1ccc2c(n1)[C@@H](c1ccc(OC)cc1C[C@H](C)C(=O)O)[C@H](C(=O)O)[C@H]2c1ccc2c(c1)OCO2`, the call was inactive. As to `CCCCCCC(=O)OCC`, the molecule was called inactive.

As to `COc1cccc2c1C(=O)c1c(O)c3c(c(O)c1C2=O)C[C@@](O)(C(=O)CO)C[C@@H]3O[C@H]1C[C@H](N)[C@H](O)[C@H](C)O1`, the AC50 was 2.15 µM (active). With `CNC(=O)[C@H]1O[C@@H](n2cnc3c(NCc4cc(Cl)ccc4OCc4cc(C)no4)ncnc32)[C@H](O)[C@@H]1N`, the outcome was inactive.

As for `Nc1ccc2c(c1)C(=O)c1ccccc1C2=O`, the result was inactive. `Cc1cc(NC(=O)C(=O)O)cc(C)c1Oc1ccc(O)c2c1CCC2`: the outcome was inactive. In the case of `CCCCN(CCCC)CCCC`, the molecule was called inactive.

`CCCCCCCCCCO`: the molecule was classed as inactive. Take `CCCCCCCCCCCCCCCCCC(=O)O`: the outcome was inactive. The same measure, in the same setting: the value for `COC(=O)c1ccc(O)cc1` was “inactive”.

Turning to `COc1cc(-c2nc(NC(=O)c3cc4cc(C)cc(C)c4n3CC(=O)O)sc2CCC2CCCCC2)c(OC)cc1Cl`, the AC50 is 3.59 µM (active). On the same count and under the same terms, the value for `CCc1c(C(=O)NN2CCCCC2)nn(-c2ccc(Cl)cc2Cl)c1-c1ccc(Br)cc1` was 3.93 µM (active). Turning to `NS(=O)(=O)c1cc2c(cc1Cl)NCNS2(=O)=O`, the call was inactive.

As for `CCCCCCCCCCCCCCCC`, the call was inactive. `CN1CCN(Cc2cc(-c3ccc4[nH]c(=O)oc4c3)co2)[C@@H](c2ccc(F)cc2)C1`: the AC50 is 53.9 µM (active). On to `CCCCCCCC=O`, for which the call was inactive. `CNCc1cc(F)ccc1Oc1ccc(Cl)c(Cl)c1`: the outcome was inactive. For `NCC1(Cc2noc(=O)[nH]2)CCCCC1`, the result was inactive. Same read-out and setting: with `CCCCCC(=O)O` the entry was “inactive”; with `CCCCCCCCCCC`, “inactive”. For `Nc1ccccc1N`, the AC50 was 15.7 µM (active). The same measure, in the same setting: the value for `CC1=C(/C=C/C(C)=C/C=C/C(C)=C/CO)C(C)(C)CCC1` was 168 µM (active).
